Shown are actives, neighbours in structure and some others; about 3.1% of the full set was active somewhere.
PLK1 PBD block = qHTS for Inhibitors of PLK1-PDB (polo-like kinase 1 - polo-box domain): Primary Screen. Serine/threonine-protein kinase PLK1 (Homo sapiens), P53350. Plk1 PBD binding of FITC phosphopeptide, fluorescence polarization. Potency, µM, for inactives: max response, negative = inhibition, most hits filed as inhibitors. 360,000 tested, 2.8% active. AID 720504, 2013; note: potency is the fitted concentration of half-maximal effect; series mostly up to about 57 µM; % is set by controls: 0 for no effect and ±100 for the full control effect; nearly all actives have a fitted effect of over 65% in size
TSG101-PTAP inh = qHTS Assay for Iinhibitors of HIV-1 Budding by Blocking the Interaction of PTAP/TSG101 | Tumor susceptibility gene 101 protein (Homo sapiens), Q99816 | Fluorescence polarization, FITC-PTAP peptide / Tsg101 binding | Potency, µM (titrated, usually from 115 µM), inactives show at the highest dose activity change, negative = inhibition, usual class: inhibitors | 340,000 tested, under 10 active; active = well fitted inhibition curve with a large enough effect in the main read-out, with a control signal flat, not every such curve was filed as active; inconclusive = small, poorly fitted or top-dose-only effect, or effect the other way, or a change in a side signal; inactive = no such curve, though single readings can be large or run the other way; note: potency is the fitted concentration of half-maximal effect; % of control where 0% means no effect
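Steps: Tsg101 binding domain dispensed (10 uM final), compounds pinned in DMSO, FITC-labeled PTAP-motif peptide added (50 nM final); after 20 min binding at room temperature, polarization measured.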
TSHR antagonist = Antagonists of the Thyroid Stimulating Hormone Receptor: HTS campaign; activity change, negative = inhibition, % at 11.5 µM; AID 504810, 2011; Thyrotropin receptor (Homo sapiens), P16473; 330,000 tested, 0.2% active; TSHR-expressing cells, TSH-stimulated cAMP HTRF, 2 h; active compounds read low;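 active = activity change below a set negative limit, meaning inhibition stronger than a set level, cut at about -70% in these data; inconclusive = activity change between two set negative limits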; note: % is set by controls: 0 for no effect and ±100 for the full control effect
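Freshly harvested TSHR cells receive pin-tooled compound, then EC80 TSH at 4nM final. After 2 hours at 37 deg C, antibody in lysis buffer and cAMP-d2 are added; 30 minutes at ambient temperature precede the HTRF read.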
VDR inh = Inhibitors of the vitamin D receptor (VDR): qHTS. Vitamin D3 receptor (Homo sapiens), P11473. 400,000 tested, 0.93% active. VDR-SRC2-3 peptide fluorescence polarization, 2 h. Potency, µM, inactives show max response, negative = inhibition, actives largely listed as inhibitors; note: potency is the fitted concentration of half-maximal effect; % is set by controls: 0 for no effect and ±100 for the full control effect
Target sequence (P11473 whole entry, looked up): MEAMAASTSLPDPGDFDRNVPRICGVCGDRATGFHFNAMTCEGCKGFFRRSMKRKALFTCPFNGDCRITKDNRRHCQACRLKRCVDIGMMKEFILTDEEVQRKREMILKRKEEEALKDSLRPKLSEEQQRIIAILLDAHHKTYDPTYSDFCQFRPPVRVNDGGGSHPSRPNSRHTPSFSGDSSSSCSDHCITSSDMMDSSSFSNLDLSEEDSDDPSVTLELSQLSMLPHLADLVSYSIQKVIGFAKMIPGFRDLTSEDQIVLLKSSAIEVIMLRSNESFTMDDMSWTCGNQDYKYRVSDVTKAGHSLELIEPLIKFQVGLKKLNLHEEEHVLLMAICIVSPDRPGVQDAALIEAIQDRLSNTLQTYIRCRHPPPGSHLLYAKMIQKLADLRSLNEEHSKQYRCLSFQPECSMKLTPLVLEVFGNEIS
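Measured by FP: displacement of SRC2-3 coactivator peptide from VDR by library compounds, following a two-hour ambient incubation.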
uPA generation = qHTS for Inhibitors of Cell Surface uPA Generation; AID 540303, 2011; cell surface uPA generation assay, qHTS; Potency, µM (top dose mostly 38.3 µM), without a hit: at the top dose activity change, negative = inhibition, actives largely listed as inhibitors; 330,000 tested, 0.31% active; active = well fitted inhibition curve with a large enough effect; inconclusive = small, poorly fitted or top-dose-only effect; inactive = no such curve, though single readings can be large or run the other way; tested in mouse RAW 264.7 cells; note: potency is the fitted concentration of half-maximal effect; % is set by controls: 0 for no effect and ±100 for the full control effect; nearly all actives have a fitted effect of over 55% in size
Active calls of the source: *; ? = inconclusive; nt = not tested or not shown; ! = not confirmed by another sample. Unless noted, calls come from the whole dose curve; as a rule, active = well fitted curve in the direction sought with a large enough effect; inconclusive = small, poorly fitted or top-dose-only effect, or another doubt; inactive = no such curve, though single readings can be large; an effect the other way counts as inactive or inconclusive.

SMILES | PLK1 PBD block | TSG101-PTAP inh | TSHR antagonist | VDR inh | uPA generation
CO/N=C/NC(=O)c1ccc([N+](=O)[O-])c(CS(=O)(=O)c2ccc(Cl)cc2)c1 | 3µM* | 0% | -12 | ? | -8%
COc1ccccc1/C=C/C=N/NC(=O)CCC1C(=O)NN=C1C (stereo not drawn) | 27µM* | -8% | -5 | -29% | 21%
COc1ccc(S(=O)(=O)N2CCC(C(=O)N[C@H](C(=O)NCc3ccco3)C(C)C)CC2)cc1 | -12% | -5% | 2 | -29% | -3%
Cc1ccc(S(=O)(=O)NCCOc2nc(N(C)C)nc(N3CCOCC3)n2)cc1 | -4% | -1% | 0 | -11% | 2%
c1csc(Cc2nn3c(-c4n[nH]c5c4CCC5)nnc3s2)c1 | 2.7µM* | -1% | 3 | -19% | 2%
CN1CCC(Nc2ncc3ncnc(Nc4ccc(F)c(Cl)c4)c3n2)CC1 | nt | nt | nt | 1% | nt
O=C(O)CSc1c2ccccc2cc2ccccc12 | 27µM* | ? | 40 | 71µM* | 7%
CCCCOc1ccc(C(=O)Nc2onc3c2CCCC3)cc1 | nt | nt | nt | 23% | nt
CCOc1ccc(NC(=O)c2oc3ccccc3c2NC(=O)C(C)Oc2ccccc2)cc1 (stereo not drawn) | nt | nt | nt | 4% | nt
CCCC[C@@H](C)/C=C(C)/C=C(\C)C(=O)NC1=C[C@@](O)(/C=C/C=C/C=C/C(=O)NC2=C(O)CCC2=O)[C@@H]2O[C@@H]2C1=O | nt | nt | nt | 2.2µM* | nt
CC(C)COC(=O)c1ccc(N)cc1 | nt | nt | nt | 3% | nt
c1coc(-c2nnc3sc(Cc4cccs4)nn23)c1 | 27µM* | -6% | -5 | 0% | nt
COc1ccc(NC(=O)c2sc3nc(N4CCOCC4)c4c(c3c2N)CCCC4)cc1 | 3% | nt | nt | nt | nt
Cc1cc(C)n(CCc2nc(-c3ccc(-c4ccccc4)cc3)cs2)n1 | -8% | -6% | -14 | -14% | -4%
Cc1cccc(Cn2nnc3c(=O)[nH]c(C4CCCN(C(=O)c5ccccc5Cl)C4)nc32)c1 (stereo not drawn) | nt | nt | nt | 3% | nt
CCCn1c(=S)[nH]c2cc(Cl)ccc21 | 15µM* | -1% | 5 | ? | -1%
Cc1cc(-c2ccco2)n2c(nc3ccccc32)c1C#N | 11µM* | -2% | -13 | -20% | 1%
Cc1ccc(C(=O)Nc2ccc(N3CCN(C)CC3)cc2)cc1 | -4% | 2% | -2 | -5% | 2%
CCc1ccccc1NC(=S)Nn1cnnc1 | nt | nt | 7 | nt | nt
COc1cc(/C=C/C(=O)O)cc(S(=O)(=O)N2CCCc3ccccc32)c1OC | 27µM* | 0% | 3 | ? | 1%
COc1cc(C(=O)N2CCN(c3ccc(C)cc3C)CC2)cc(OC)c1OC | -10% | -4% | -1 | -4% | 3.2µM*
Cc1ccc(S(=O)(=O)N(Cc2cc3ccccc3[nH]c2=O)c2cccc(C)c2)cc1 | 30µM* | -6% | -2 | -14% | 0%
COc1cc(C(=S)N2CCC(C)CC2)ccc1O | 24µM* | -2% | 3 | -24% | 3%
c1cncc(CNc2nc(-c3cccnc3)nc3ccccc23)c1 | -2% | -7% | -9 | -11% | 6%
O=C(Nc1nc(-c2ccccc2)cs1)c1ccc(Br)o1 | 30µM* | 0% | -25 | ? | -2%
SMILES | PLK1 PBD block | TSG101-PTAP inh | TSHR antagonist | VDR inh | uPA generation
CC[C@@H]1C=C(C(=O)O)[C@H](c2ccc(Cl)cc2)N1S(=O)(=O)c1ccc(C)cc1 | -1% | -1% | 2 | -10% | 12%
CCc1ccc(CNC(=O)CN2C(=O)C3CCCCN3c3ccc(C(=O)N4CCCC4)cc32)cc1 (stereo not drawn) | nt | nt | nt | 9% | nt
CC(=O)OCC1=C(C(=O)O)N2C(=O)C(NC(=O)CCn3nc(C(F)(F)F)c(Br)c3C3CC3)C2SC1 (stereo not drawn) | ? | -10% | 0 | 40µM* | 0%
CC(=O)c1ccc(N2CCN(C(=O)CCc3nnc4n(C)c(=O)c5sccc5n34)CC2)cc1 | nt | nt | nt | 6% | nt
Cc1ccc(NCc2ccccc2O)cc1 | 3% | -6% | -3 | -6% | nt
Clc1ccccc1-c1nc(NC2CCNCC2)c2ccccc2n1 | nt | nt | nt | 40µM* | nt
CCc1ccc(C(=O)c2cn(CC(=O)Nc3ccc(F)cc3)c3ccc(F)cc3c2=O)cc1 | nt | nt | nt | -6% | nt
O=S(=O)(CS(=O)(=O)Oc1ccccc1)Oc1ccccc1 | 21µM* | -2% | nt | -21% | 6%
COc1cc2ccc(=O)oc2c(OC)c1OC | nt | nt | nt | 1% | nt
Cc1cccn2c(=O)c(/C=C(\C#N)C(=O)NC3CCS(=O)(=O)C3)c(N3CCC(C)CC3)nc12 (stereo not drawn) | 1% | -5% | -9 | -3% | -5%
CCOc1cc(C2NC(=O)CCC2[N+](=O)[O-])cc(Br)c1OC (stereo not drawn) | 27µM* | 0% | -10 | ? | 6%
CCn1c(C)nc2cc(C(=O)N/N=C/c3ccc(O)c(O)c3O)ccc21 | 8.4µM* | -2% | -8 | -22% | -1%
Cc1ccc(S(=O)(=O)N2CCCC(C(=O)O)C2)s1 (stereo not drawn) | 30µM* | -6% | 11 | -23% | -12%
CCOc1ccccc1-n1cc2c(c1-c1ccc(OC)cc1)c(=O)n(C)c(=O)n2C | nt | nt | nt | 6% | nt
c1cncc(CNc2cc(-c3ccoc3)ncn2)c1 | nt | nt | nt | 22µM* | nt
CCOc1ccc(NC(=S)Nc2cccnc2)cc1 | 30µM* | -2% | -3 | -19% | 16%
Cc1ccc(N=C2C(=O)Nc3ccccc32)cc1C | -10% | 2% | 2 | -11% | -1%
CC(C)c1ccc(NC(=O)c2ccc3snnc3c2)cc1 | -8% | 1% | -9 | -2% | -3%
COc1ccc(CC(=S)N2CCOCC2)cc1 | 7.5µM* | -5% | 7 | -15% | -4%
Cc1ccc(NCc2ccc(O)c3ncccc23)cc1 | 2.7µM* | 0% | 23 | ? | 2%
CC(=O)Nc1nc(-c2cccc3ccccc23)cs1 | 3.8µM* | -6% | -16 | 25µM* | -2%
COCCn1c(=O)sc2ccccc2c1=O | 3µM* | -1% | 9 | 16µM* | 3%
CN(/C=C1/C(=O)CNC1=O)CCO | 17µM* | 2% | 18 | ? | 6%

Bioassay records deposited in PubChem by National Center for Advancing Translational Sciences (NCATS).
